The source of these data is PubChem BioAssay AID504333 (National Center for Advancing Translational Sciences (NCATS), 2011).

Hit rate of the full screen: of about 360,000 compounds, about 16,000 (4.4%) were called active. Where a call stands in place of a potency, no number is given. Not shown: some 9% with an inconclusive outcome. This is one part of a sample in which actives are shown more often than they occur. Calls come from the whole dose curve; as a rule, active = well fitted inhibition curve with a large enough effect; inconclusive = small, poorly fitted or top-dose-only effect; inactive = no such curve, though single readings can be large or run the other way.
Potency is the fitted concentration of half-maximal effect.

Sequence of Bromodomain adjacent to zinc finger domain protein 2B (Homo sapiens) (Q9UIF8 whole entry, looked up, the tested form may be a part): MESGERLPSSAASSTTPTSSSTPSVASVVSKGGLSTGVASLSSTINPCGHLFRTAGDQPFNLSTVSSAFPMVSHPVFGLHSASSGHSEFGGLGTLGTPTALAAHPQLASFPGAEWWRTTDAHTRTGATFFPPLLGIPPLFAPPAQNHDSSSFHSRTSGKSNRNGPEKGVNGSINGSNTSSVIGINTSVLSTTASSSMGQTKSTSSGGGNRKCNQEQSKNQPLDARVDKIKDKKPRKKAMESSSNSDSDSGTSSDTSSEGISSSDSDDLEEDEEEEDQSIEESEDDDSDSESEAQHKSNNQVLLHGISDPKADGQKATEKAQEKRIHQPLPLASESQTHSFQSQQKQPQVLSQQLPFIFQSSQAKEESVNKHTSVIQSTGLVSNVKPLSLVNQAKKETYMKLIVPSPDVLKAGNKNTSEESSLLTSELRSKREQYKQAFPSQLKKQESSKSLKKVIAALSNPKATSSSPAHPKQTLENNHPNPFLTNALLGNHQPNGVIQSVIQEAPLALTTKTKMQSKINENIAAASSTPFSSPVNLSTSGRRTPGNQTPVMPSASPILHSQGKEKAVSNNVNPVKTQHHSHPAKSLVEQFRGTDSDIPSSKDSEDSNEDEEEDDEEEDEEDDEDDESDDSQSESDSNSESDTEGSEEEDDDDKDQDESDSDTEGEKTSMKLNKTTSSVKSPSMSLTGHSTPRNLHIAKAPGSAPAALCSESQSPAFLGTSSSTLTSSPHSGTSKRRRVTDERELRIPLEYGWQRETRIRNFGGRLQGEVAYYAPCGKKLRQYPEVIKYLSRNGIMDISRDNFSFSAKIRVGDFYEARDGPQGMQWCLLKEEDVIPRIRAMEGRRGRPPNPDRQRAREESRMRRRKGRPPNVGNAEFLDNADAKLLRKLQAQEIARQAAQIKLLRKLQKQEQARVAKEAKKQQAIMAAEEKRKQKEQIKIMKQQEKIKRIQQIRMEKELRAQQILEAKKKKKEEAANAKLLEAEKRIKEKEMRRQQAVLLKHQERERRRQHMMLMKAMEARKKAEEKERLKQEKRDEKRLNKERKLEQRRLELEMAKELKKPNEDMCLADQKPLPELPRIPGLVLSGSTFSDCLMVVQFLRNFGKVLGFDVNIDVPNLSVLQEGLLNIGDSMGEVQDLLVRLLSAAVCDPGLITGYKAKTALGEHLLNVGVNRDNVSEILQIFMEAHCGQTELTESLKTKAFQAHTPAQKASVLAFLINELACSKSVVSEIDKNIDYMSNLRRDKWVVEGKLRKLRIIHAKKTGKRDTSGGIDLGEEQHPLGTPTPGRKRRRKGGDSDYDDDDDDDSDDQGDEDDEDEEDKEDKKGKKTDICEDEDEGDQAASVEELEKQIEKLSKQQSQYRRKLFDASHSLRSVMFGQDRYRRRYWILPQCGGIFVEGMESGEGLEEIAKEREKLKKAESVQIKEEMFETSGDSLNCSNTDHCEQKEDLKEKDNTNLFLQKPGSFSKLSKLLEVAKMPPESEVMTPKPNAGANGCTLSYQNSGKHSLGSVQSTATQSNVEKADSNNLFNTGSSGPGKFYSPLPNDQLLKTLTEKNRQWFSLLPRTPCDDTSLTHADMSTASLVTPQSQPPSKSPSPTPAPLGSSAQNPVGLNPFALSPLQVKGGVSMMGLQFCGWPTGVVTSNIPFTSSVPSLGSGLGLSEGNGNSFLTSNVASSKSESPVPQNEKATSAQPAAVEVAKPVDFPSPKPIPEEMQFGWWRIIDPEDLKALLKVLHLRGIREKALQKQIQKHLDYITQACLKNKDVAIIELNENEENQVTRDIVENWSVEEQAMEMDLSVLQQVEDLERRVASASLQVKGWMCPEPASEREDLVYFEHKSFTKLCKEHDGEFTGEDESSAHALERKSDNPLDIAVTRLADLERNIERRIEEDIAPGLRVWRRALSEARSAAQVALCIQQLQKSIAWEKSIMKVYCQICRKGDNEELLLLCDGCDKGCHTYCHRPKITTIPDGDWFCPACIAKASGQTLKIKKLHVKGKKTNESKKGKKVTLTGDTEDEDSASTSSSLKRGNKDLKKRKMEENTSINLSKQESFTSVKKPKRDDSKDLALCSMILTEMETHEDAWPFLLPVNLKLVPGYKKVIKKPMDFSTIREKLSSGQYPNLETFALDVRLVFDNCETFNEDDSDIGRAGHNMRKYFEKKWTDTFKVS

The assay addresses Bromodomain adjacent to zinc finger domain protein 2B (Homo sapiens) (UniProt Q9UIF8). Kind of assay: qHTS Assay for Inhibitors of BAZ2B. Note: nearly all actives have a fitted effect of over 60% in size. As to conditions: AlphaScreen BAZ2B-H3K14Ac peptide displacement; series mostly up to 114 µM. A digest of the protocol:
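In this displacement format the biotinylated H3(5-23) peptide acetylated at Lys14 serves as ligand at 50 nM, with BAZ2B at 50 nM in PBS pH 7.4 containing 0.01% Tween-20. Donor and acceptor beads are 10 ug/mL final.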
As to `O=C(Nc1cc(C(F)(F)F)ccc1Cl)c1ccc2c(c1)CCN2S(=O)(=O)c1ccccc1`, the Potency result was “inactive”.

For `Cc1ccc(NC(=O)C2CCN(S(=O)(=O)c3cc(-c4noc(C)n4)ccc3C)CC2)c(C)c1`, the Potency result is “inactive”.

`Cc1ccccc1CNC(=O)C1CCCN(S(=O)(=O)N(C)c2ccc(F)cc2)C1` (stereo not given): the Potency entry is “inactive”.

In the case of `COc1ccc(Cl)cc1NC(=O)C(C)Sc1nc2c(c(=O)[nH]1)CCCC2` (stereo not given), the Potency result was “inactive”.

For `Oc1c(CN2CCCC2)cc(COCc2ccccc2)c2cccnc12`, the Potency was 17.8 µM (active).

Turning to `Cc1ccc(NC(=O)CSc2cccc3cccnc23)c(C)c1`, the Potency entry is “inactive”.

Regarding `CCOC(=O)C1CCCN(CC(=O)Nc2cc(C)c3c(=O)oc4ccccc4c3n2)C1` (stereo not given), the Potency entry is “inactive”.

As for `O=C(CCCCCN1C(=O)c2cccc3cccc(c23)C1=O)NCc1ccco1`, the Potency result was “inactive”.

For the compound `O=C(NNC(=O)c1cc2c(s1)CCCC2)c1ccccc1`, the Potency result was “inactive”.

Regarding `Cc1nc(Nc2ccc3c(c2)OCCO3)c2nnn(Cc3ccccc3Cl)c2n1`, the Potency result was “inactive”.

With `COc1ccccc1CNCc1cccs1`, the Potency entry is “inactive”.

Turning to `COc1ccc(CCNc2ncnc3c2cnn3-c2ccc(C)cc2)cc1`, the Potency entry is “inactive”.

As for `CCCC(c1nnnn1C(C)(C)C)N1CCN(Cc2ccccc2)CC1` (stereo not given), the Potency entry was “inactive”.

`O=C(CCC1CCCN(Cc2ccc(O)c(Cl)c2)C1)NCc1ccccc1F` (stereo not given): the Potency result was “inactive”.

As to `COCCN(Cc1ccco1)C(=O)Cn1ncc2c([nH]c3ccccc32)c1=O`, the Potency result is “inactive”.

On to `Cc1c(Cl)cccc1NC(=O)C1CCCN(C(=O)c2cnn(-c3ccccc3)c2-n2cccc2)C1` (stereo not given), for which the Potency result is “inactive”.

Turning to `Cc1csc(NC(=O)CN2CCCCCC2)n1`, the Potency was 50.1 µM (active).

Consider `O=C(NCC(c1cccnc1)N1CCc2ccccc21)c1cccc(C(F)(F)F)c1` (stereo not given), for which the Potency entry was “inactive”.

Turning to `O=C(NCc1ccccc1)c1cc(-c2cccc(Cl)c2)on1`, the Potency entry was “inactive”.

With `CCN(CC)S(=O)(=O)c1ccc2c(c1)nc(CN(C)C(=O)Nc1ccc(Cl)cc1)n2C`, the Potency result is “inactive”.

With `C/C(=N\NC(N)=S)c1ccncc1`, the Potency was 50.1 µM (active).

Consider `COc1cc(C2c3c(oc4ccccc4c3=O)C(=O)N2c2nc(C)c(C)s2)ccc1O` (stereo not given), for which the Potency entry is “inactive”.

As to `C#CCOCCOCCOCCNc1nc(N2CCN(C(=O)CCCCCCCCCCNC(=O)Cn3cc(CCCCCN)nn3)CC2)nc(N2CCN(C(=O)CCCCCCCCCCNC(=O)[C@H](CO)n3cc(CCCSC)nn3)CC2)n1`, the Potency is 50.1 µM (active).

In the case of `COc1ccc2c(CNCCc3ccccc3C)c(C(=O)O)n(Cc3ccccc3C)c2c1`, the Potency entry is “inactive”.

For `COc1ccc(Cl)cc1NC(=O)CCC(=O)c1ccc(C)cc1`, the Potency entry is “inactive”.

Turning to `Cc1ccc2cccc(NC(=O)c3ccc(OC(C)C)cc3)c2n1`, the Potency entry was “inactive”.

Regarding `Cc1nn(Cc2ccc(F)cc2)c(C)c1NC(=O)c1cc(CC(C)C)on1`, the Potency entry was “inactive”.

As for `O=C(Nc1ccccc1)/C(=C\c1ccco1)NC(=O)c1ccco1`, the Potency entry was “inactive”.

In the case of `C=CCN(C(=O)c1cc(C)cc(C)c1)C1(C(=O)Nc2ccccc2)CCN(C(C)C)CC1`, the Potency result is “inactive”.

Consider `O=S(=O)(NCC(c1ccco1)N1CCOCC1)c1cc(F)ccc1F` (stereo not given), for which the Potency result was “inactive”.

Regarding `COc1cccc(CNC(=O)CCc2nc(-c3ccc(C)cc3)no2)c1`, the Potency result is “inactive”.

For `C=CCSc1nnc(N2C(=O)C(O)=C(C(=O)c3ccco3)C2c2ccc(F)cc2)s1` (stereo not given), the Potency was 50.1 µM (active).

As for `Cn1cccc1/C=C1\SC(=O)N(CC(=O)Nc2ccc(F)cc2)C1=O`, the Potency result was “inactive”.

Turning to `CC(C)Cn1c(C2CC(=O)N(c3ccccc3Cl)C2)nc2ccccc21` (stereo not given), the Potency entry was “inactive”.

For `COc1ccccc1-n1c(C)nc2cc(C(=O)NCc3ccc4c(c3)OCO4)ccc21`, the Potency entry is “inactive”.

As to `COc1ccc(OC)c2[nH]c(=O)c(CCNC(=O)C(C)(C)C)cc12`, the Potency result was “inactive”.

Take `CCc1cccc(NC(=O)Cn2nc(CC)n3c(cc4cc(C)ccc43)c2=O)c1`: the Potency entry is “inactive”.

As to `CCOc1ccc(CNC(=O)Cn2cc3c(n2)-c2c(oc(C(=O)N4CCCC4)c2C)CC3)cc1`, the Potency entry is “inactive”.

Turning to `COc1ccc(CCNC(=O)C(=O)NCC(c2ccco2)S(=O)(=O)c2cccs2)cc1OC` (stereo not given), the Potency result is “inactive”.

On to `COC(=O)c1scc(-c2ccc(C)cc2)c1S(=O)(=O)Nc1cc(Cl)c(OC)cc1OC`, for which the Potency entry is “inactive”.

Turning to `CNCC(O)CN1CCN(c2ccccc2OC)CC1` (stereo not given), the Potency result was “inactive”.

On to `O=C(CCS(=O)(=O)c1ccccc1)N(Cc1cccnc1)c1nc2c(F)cccc2s1`, for which the Potency result is “inactive”.

As to `Cc1ccc(C)c(N2CCN(S(=O)(=O)c3ccc4c(c3)C(C(C)C)C(=O)N4)CC2)c1` (stereo not given), the Potency result is “inactive”.

Regarding `Cc1ccc(S(=O)(=O)Oc2ccc(/C=N/NC(=O)c3ccncc3)cc2)cc1`, the Potency entry was “inactive”.

On to `O=C(CCn1ccc([N+](=O)[O-])n1)Nc1nccs1`, for which the Potency entry is “inactive”.

For `CCNS(=O)(=O)c1cc(-c2nnc(Nc3cccc(C(F)(F)F)c3)c3ccccc23)ccc1C`, the Potency entry was “inactive”.

As for `O=C(NCCCO)C(=O)Nc1c2c(nn1-c1ccc(F)cc1)CSC2`, the Potency entry was “inactive”.

For the compound `Cc1c(C)n(Cc2ccc(Cl)cc2)c2ccc(C(=O)N3CCN(c4ccccc4F)CC3)cc12`, the Potency entry was “inactive”.

In the case of `CCN1CCC2(CC1)N=C(c1ccc(F)cc1)C(=S)N2C(=O)c1ccc(C)cc1`, the Potency is 44.7 µM (active).

Consider `COCCNC(=O)Nc1ccc2nc(-c3ccco3)c(-c3ccco3)nc2c1`, for which the Potency was 5.62 µM (active).

In the case of `S=C(NCCc1ccccc1)NCC1CCCO1` (stereo not given), the Potency result was “inactive”.

`COC(=O)c1ccc(NC(=O)CSc2n[nH]c(-c3ccccc3)n2)cc1`: the Potency entry was “inactive”.

For the compound `Cc1cccc(C(=O)Nc2nnc(S(=O)(=O)N3CCCCCC3)s2)c1`, the Potency result was “inactive”.

Consider `O=C(c1ccc(CS(=O)(=O)c2ccccc2)o1)N1CCN(c2ccccc2)CC1`, for which the Potency is 56.2 µM (active).

With `Cc1cccc(-c2nc(SCc3ccc(Br)cc3)n3[nH]c(=O)cc3n2)c1`, the Potency entry was “inactive”.

For the compound `CSc1ccc(C2c3c(oc4ccccc4c3=O)C(=O)N2CCCN2CCOCC2)cc1` (stereo not given), the Potency result is “inactive”.

In the case of `CCOC(=O)Nc1ccc2c(c1)N(C(=O)CN1CCN3CCCC3C1)c1ccccc1CC2` (stereo not given), the Potency was 70.8 µM (active).

Turning to `CCN(CC)C(=O)CSc1nc2ccsc2c(=O)n1Cc1ccccc1Cl`, the Potency result is “inactive”.

For `CC(C)c1ccc(Cn2c(COc3ccccc3)nc3ccccc32)cc1`, the Potency result is “inactive”.

`CCCS(=O)(=O)Nc1cccc(-c2cn3ccsc3n2)c1`: the Potency entry is “inactive”.

For `CCC(=O)N1CCc2cc(CNS(=O)(=O)c3ccc(Br)s3)ccc21`, the Potency result was “inactive”.

Turning to `COc1ccc(CNC(=O)COCc2cc(-c3cccs3)on2)cc1OC`, the Potency result is “inactive”.

For the compound `COc1ccccc1CNC(=O)C(=O)NCC(c1ccco1)S(=O)(=O)c1ccc(F)cc1` (stereo not given), the Potency result is “inactive”.

Regarding `COc1cc(Cl)c(S(=O)(=O)N2CCN(Cc3ccc4c(c3)OCO4)CC2)cc1Cl`, the Potency entry is “inactive”.

Take `Cc1ccsc1/C=N/Nc1ccc(Cl)nn1`: the Potency entry was “inactive”.

Consider `Oc1ccc2ccccc2c1N=Nc1nccs1`, for which the Potency was 2 µM (active).

Turning to `COc1ccc(Cn2cc(C(=O)c3ccc(C)cc3)c(=O)c3cc(OC)c(OC)cc32)cc1`, the Potency result was “inactive”.

As to `CCCNC(=O)C1CCC(Cn2c(=O)c3sccc3n(Cc3ccccc3F)c2=O)CC1` (stereo not given), the Potency entry was “inactive”.

With `Cc1ccccc1CSc1nc2c([nH]c3ccccc32)c(=O)n1C`, the Potency result was “inactive”.

In the case of `O=C(CNC(=O)C1COc2ccccc2O1)N/N=C/c1cc(Br)c(O)c(Br)c1` (stereo not given), the Potency entry was “inactive”.

Regarding `COc1cc(C)cc(CN2CCC(Cc3ccccc3)CC2)c1O`, the Potency result was “inactive”.

For `CCC1=Nc2cc(C(=O)NCC(C)c3ccccc3)ccc2Sc2ccc(C)cc21` (stereo not given), the Potency result is “inactive”.

On to `CCOC(=O)c1ccc(NC(=O)CCn2cnnn2)cc1`, for which the Potency result is “inactive”.

Take `CN(CC#CCC(c1ccccc1)c1ccccc1)C(C)(C)C`: the Potency result was “inactive”.

Regarding `COCc1ccc(CN2CCC(Oc3ccc(C(=O)NCc4ccccn4)cc3)CC2)o1`, the Potency result was “inactive”.

Take `COc1ccc(NC(C(=O)Nc2cccc(C(C)=O)c2)c2ccccc2)cc1` (stereo not given): the Potency is 50.1 µM (active).

Consider `COc1ccc(OC)c(-c2nc(C(N)=O)c3c(n2)n(-c2ccc4c(c2)OCO4)c(=O)n3C)c1`, for which the Potency result is “inactive”.

In the case of `Cc1ccnc(SCC(N)=O)n1`, the Potency result was “inactive”.

For `Cc1ccc(-n2nc3c(=O)n(C(C)C(=O)NCc4ccc5c(c4)OCO5)nc(C)c3c2C)cc1` (stereo not given), the Potency is 79.4 µM (active).

As to `Cc1cc(=O)n(C)c(=O)n1CCCNc1ccccc1`, the Potency was 50.1 µM (active).

Take `Cc1ccc(NC(=O)Nc2sc3nc4n(c(=O)c3c2C)CCC(C)CC4)c(Cl)c1` (stereo not given): the Potency entry was “inactive”.

Turning to `COCCn1c(C)cc(C(=O)COC(=O)CNC(=O)c2ccco2)c1C`, the Potency result is “inactive”.

With `CCOC(=O)C1CCCCN1Cc1ccc(OC)c(OC)c1OC` (stereo not given), the Potency is 31.6 µM (active).

In the case of `CCOc1cc(/C=C(\C#N)c2nc(-c3cccs3)c(NC(C)=O)s2)ccc1O`, the Potency result was “inactive”.

As to `O=c1nc2s/c(=C\c3ccco3)c(=O)n2nc1Cc1ccccc1`, the Potency is 50.1 µM (active).

Consider `Cc1ccc(Nc2ccc3cc(S(=O)(=O)N4CCCCC4)ccc3n2)cc1F`, for which the Potency entry is “inactive”.

Turning to `Cc1ccccc1CSc1nnc(-c2ccccn2)n1N`, the Potency was 28.2 µM (active).

In the case of `Cc1cc(NC(=O)c2cccc(Cl)c2)ccc1-c1cc2ccccc2oc1=O`, the Potency result is “inactive”.

On to `CN1/C(=C\C=C2\N=C(c3ccc(F)cc3)OC2=O)C(C)(C)c2ccccc21`, for which the Potency is 50.1 µM (active).

Consider `COc1ccc(/C=C/C2=CC(C)(C)NC(=S)N2)c(OC)c1`, for which the Potency was 39.8 µM (active).

Regarding `O=C(CN1C(=O)COc2ccccc21)Nc1ccc(F)cc1`, the Potency is 28.2 µM (active).

`Cc1oc2ccc(O)c(CN3CCOCC3)c2c1C(=O)Nc1cccc(Cl)c1C`: the Potency entry is “inactive”.

For `c1ccc(-c2ccc(OCCN3CCOCC3)cc2)cc1`, the Potency result was “inactive”.

In the case of `CCOc1ccccc1N(CC)C(=O)c1cc2ccc3cccnc3c2[nH]1`, the Potency entry was “inactive”.

As for `Cc1cccc(-c2nnc(SCC(=O)N3CCCc4ccccc43)o2)c1`, the Potency entry is “inactive”.

As to `CCOC(=O)c1ccc(NC(=O)CCS(=O)(=O)c2ccc(C)cc2)cc1`, the Potency entry is “inactive”.

Regarding `Cc1ccc(C(=O)NNC(=O)c2cccs2)cc1`, the Potency result is “inactive”.

`N#C/C(=C/c1cccc([N+](=O)[O-])c1)c1nnc2n1CCCCC2`: the Potency result was “inactive”.

Regarding `COc1cccc(S(=O)(=O)NCc2ccc(C(=O)NCc3ccccn3)cc2)c1`, the Potency entry was “inactive”.

`COc1ccccc1N1CCN(S(=O)(=O)CCNC(=O)COc2ccc(F)cc2)CC1`: the Potency result is “inactive”.
